Test results from publication PMC4336329 (PLoS ONE, 2015).
Out of some 310,000 compounds screened, about 14,000 (4.5%) showed an effect of 50% or more. Effects have a minus sign here. The entries come from a sample that favours strong results as a whole.

Each compound was assayed against human ether-à-go-go-related gene (hERG) potassium channel (human, UniProt Q12809) (assay: primary screen, population patch clamp on CHO cells stably expressing hERG; higher = less effect of the substance).
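Also: peak tail current of the secondary pulse compared with the same well before compound.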

human ether-à-go-go-related gene (hERG) potassium channel, sequence (Q12809 whole entry, looked up): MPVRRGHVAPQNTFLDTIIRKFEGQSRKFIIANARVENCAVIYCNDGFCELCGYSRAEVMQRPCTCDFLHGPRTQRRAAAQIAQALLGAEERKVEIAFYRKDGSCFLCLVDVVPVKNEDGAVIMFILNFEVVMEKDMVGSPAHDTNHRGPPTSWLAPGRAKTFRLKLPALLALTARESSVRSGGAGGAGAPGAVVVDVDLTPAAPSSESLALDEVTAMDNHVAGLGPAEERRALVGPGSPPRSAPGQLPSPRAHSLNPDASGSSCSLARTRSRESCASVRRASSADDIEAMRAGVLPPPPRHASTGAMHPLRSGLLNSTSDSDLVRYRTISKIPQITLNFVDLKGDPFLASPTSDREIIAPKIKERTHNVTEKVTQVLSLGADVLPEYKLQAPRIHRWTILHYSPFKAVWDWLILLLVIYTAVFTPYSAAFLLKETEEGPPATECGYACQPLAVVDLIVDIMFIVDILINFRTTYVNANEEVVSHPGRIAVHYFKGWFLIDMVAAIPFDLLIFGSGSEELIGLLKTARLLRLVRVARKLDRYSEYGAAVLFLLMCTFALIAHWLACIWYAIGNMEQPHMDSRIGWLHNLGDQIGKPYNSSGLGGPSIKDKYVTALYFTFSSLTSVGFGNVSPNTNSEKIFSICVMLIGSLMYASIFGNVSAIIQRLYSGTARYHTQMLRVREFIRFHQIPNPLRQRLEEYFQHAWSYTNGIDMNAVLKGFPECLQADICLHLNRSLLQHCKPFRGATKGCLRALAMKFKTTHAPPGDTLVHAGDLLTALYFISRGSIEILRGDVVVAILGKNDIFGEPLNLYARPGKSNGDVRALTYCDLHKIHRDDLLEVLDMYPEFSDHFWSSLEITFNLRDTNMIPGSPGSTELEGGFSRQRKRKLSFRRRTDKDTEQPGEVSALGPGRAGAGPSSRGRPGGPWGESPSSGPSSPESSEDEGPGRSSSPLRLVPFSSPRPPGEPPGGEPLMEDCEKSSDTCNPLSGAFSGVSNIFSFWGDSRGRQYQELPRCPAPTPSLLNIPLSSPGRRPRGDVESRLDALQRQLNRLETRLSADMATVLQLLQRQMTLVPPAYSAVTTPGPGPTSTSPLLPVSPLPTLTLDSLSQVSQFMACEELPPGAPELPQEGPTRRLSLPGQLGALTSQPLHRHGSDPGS

Compound | hERG current change (%, negative = inhibition) at 10uM [%]
CC(=O)N1CCN(CC(O)COc2ccc(Br)cc2)CC1.O=C(O)C(=O)O (stereo not drawn) | -10.7
O=C(CN1CCN(c2cccc(Cl)c2)CC1)Nc1ccc([N+](=O)[O-])cc1C(=O)Nc1ccccc1F | 14.4
CN(C(=O)CSc1nnc(-c2ccccc2)o1)c1c(N)n(Cc2ccccc2)c(=O)[nH]c1=O | 12
Cc1ccc(C)c(N(C)S(=O)(=O)c2cccc3nsnc23)c1 | -18.4
COc1ccc(N2CCN(C(=O)Cn3c(=O)c4cccn4c4cccnc43)CC2)cc1 | -15.3
O=C(c1ccc(Cl)cc1)C1CCCN(C(=O)/C=C/c2ccccn2)C1 (stereo not drawn) | -51.9
CCN(CC)CCn1c2c(c(SCC(=O)Nc3ccc4c(c3)OCCO4)nc1=O)CCCC2 | -20.4
Brc1ccc(-c2nnc3c4ccccc4nc(N4CCOCC4)n23)cc1 | -8.42
COc1ccccc1/C(O)=C(\C#N)c1nc2ccccc2[nH]1 | 15
CCOC(=O)COc1coc(CN2CCN(c3ccc(F)cc3)CC2)cc1=O | -19.4
COCCOC(=O)c1c(N)n(Cc2ccc(OC)cc2)c2nc3ccccc3nc12 | -75.4
Cc1ccc(/C=N/NC(=O)CSc2nc3nc(C)cc(C)n3n2)cc1 | -19.3
CCCN(CC1CC1)C(=O)COC(=O)c1oc2c(F)cccc2c1C | -52.8
CCn1cc(CN2CCC(n3nccc3NC(=O)c3cccc(F)c3)CC2)cn1 | -6.71
N/C(Cc1ccc([N+](=O)[O-])cc1)=N\OC(=O)c1ccccc1F | -35.6
O=C(NC1CCCCC1)c1ccccc1NC(=O)C1CC(=O)N(c2ccc(Cl)cc2)C1 (stereo not drawn) | 2.36
COc1ccc(S(=O)(=O)N2c3ccccc3NC(=O)CC2C)cc1 (stereo not drawn) | 9.7
COC(=O)C1=C[C@@H](C(=O)OC)[C@@H]2C3=C(C(=O)[C@]2(CC(C)C)NC(=O)c2ccccc2)[C@H](C)n2c(=O)n(-c4ccccc4)c(=O)n2[C@@H]3C1 | -8.87
CCOc1ccc(NC(=O)Cn2c(=O)n(CCCC(=O)NC3CCN(Cc4ccccc4)CC3)c(=O)c3ccccc32)cc1 | -38
COC(=O)C1CCN(C(=O)COC(=O)c2ccc(=O)n(Cc3ccccc3)n2)CC1 | -4.78
COc1ccccc1N1CCN(C(=O)c2cc(=O)c3cc(C)cc(C)c3o2)CC1 | -27.3
C[N+]1(CC(=O)Nc2ccc(F)cc2)CCN(C(=O)c2ccco2)CC1.[Cl-] | 13.2
CCOc1ccccc1NC(=O)N1CCCC(c2nc(-c3ccc(C)o3)no2)C1 (stereo not drawn) | -52.5
CCCn1nnc(NC(=O)c2ccc(-c3cccc(Cl)c3)o2)n1 | -55.3
O=C(CN1C(=O)S/C(=C\c2cccc(Cl)c2)C1=O)NCCCn1ccnc1 | -51.2
O=C(COc1ccc(C(=O)O)cc1)Nc1cccc(C(F)(F)F)c1 | 22.5

Compound | hERG current change (%, negative = inhibition) at 10uM [%]
Cc1ccc(NC(=O)c2cc(CC(C)C)nc3ccccc23)cc1 | 11
NC(=O)c1cc[n+](CC2=C(C(=O)[O-])N3C(=O)[C@@H](NC(=O)C(c4ccccc4)S(=O)(=O)[O-])[C@H]3SC2)cc1.[Na+] (stereo partly drawn) | 20.3
CO/N=C/c1ccc(N2CCN(C(=O)c3ccc(F)cc3)CC2)c([N+](=O)[O-])c1 | -78.3
CCOC(=O)C1=C(C)N(C)C(=O)NC1c1ccccc1OC (stereo not drawn) | -12.1
O=C(NC(=S)NCc1ccccc1)c1ccc(Br)o1 | -7.42
COc1cc(-c2nc(=S)[nH][nH]2)cc(OC)c1OC | 5.94
COc1ccc(C(=O)N2CCCCC2)cc1S(=O)(=O)Nc1cccc(C(=O)O)c1 | 6.94
CC(C)=CCc1c(O)ccc2c1OC(c1ccc(O)c(O)c1)CC2=O (stereo not drawn) | 9.78
Cc1c(CNCCc2ccccc2)c(C(=O)O)c(C)n1-c1ccccc1 | 12.1
CCOc1ccc(NC(=O)CN(C)C(=O)c2cccnc2Sc2ccccc2Cl)cc1OCC | -8.63
CC(C)(C)C(=O)Nc1ccc(NC(=O)C(C)(C)C)cc1 | -6.63
CN1CCN(c2ccc(S(=O)(=O)N3CCCCC3)cc2NC(=O)Cc2ccc(Cl)cc2)CC1 | -72
CC(=O)c1ccc2c(c1)OCCOCCOc1ccccc1OCCOCCO2 | -74.4
CCOC(=O)c1sc(NS(=O)(=O)c2cc(C)ccc2C)nc1C | 10.4
CO/N=C/c1ccc(N2CCOCC2)c([N+](=O)[O-])c1 | 0.313
Cc1cccc(CSc2nc3c(cc2C#N)CCC3)c1 | 13.7
CC1CCCCN1C(=O)c1ccc(COc2ccc([N+](=O)[O-])cc2)o1 (stereo not drawn) | -69.9
CCCc1nc2ccccc2c(C(=O)O)c1CC | 1.82
Cc1cc(NC(=O)CCN2CCN(CCO)CC2)ccc1Br.Cl | -4.69
COc1ccccc1CN1C[C@@H]2C[C@@H](c3ccc(C)cc3)N3CCC[C@@]23C1=O | -43.6
CC1CN(c2ccc([N+](=O)[O-])cc2F)CCN1C(=O)c1ccco1 (stereo not drawn) | -62
Cc1ccc(CN2CCCCC2C(=O)Nc2ccc(Oc3cccnc3)cc2)o1 (stereo not drawn) | -19.4
CC(=O)Nc1nc(C)c(CCCOc2ccc([N+](=O)[O-])cc2)c(=O)[nH]1 | 0.762
Cc1ccc(NC(=O)CSc2nc3ccccc3c(=O)n2Cc2cccs2)cc1 | 7.4
CC1(C)Cc2c(C#N)c(NCCN3CCOCC3)nc(-c3ccco3)c2CO1 | -6.23
